A short description of assay [1]: NCI Yeast Anticancer Drug Screen. Data for the rad50 strain (AID 155).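 Note: 0% = growth of vehicle-only cultures of the same strain.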 Particulars: S. cerevisiae rad50 strain growth inhibition, hits give high values. The gist of the method: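 Genetically altered yeast (DNA repair pathway); compound treatment; growth inhibition vs vehicle ctrl.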
The nature of assay [2]: NCI Yeast Anticancer Drug Screen. Data for the mec2-1 strain (AID 157). Particulars: S. cerevisiae mec2-1 strain, hits give high values. In short, it runs like this:
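Each compound was tested on mec2-1 yeast, a strain altered in DNA damage repair or cell cycle control. Growth inhibition is reported relative to vehicle.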

Assay [3] is described as follows: NCI Yeast Anticancer Drug Screen. Data for the sgs1 mgt1 strain (AID 161).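 Note: 0% = growth of cultures given vehicle only.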 The settings on record: S. cerevisiae sgs1 mgt1 strain, hits give high values. The gist of the method:
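Test agents were incubated with a DNA-repair-mutant yeast strain. Growth was then read and compared against vehicle-treated controls.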

A short description of assay [4]: NCI Yeast Anticancer Drug Screen. Data for the cln2 rad14 strain (AID 165).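 Note: 0% = growth equal to vehicle treated cultures.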 The settings on record: S. cerevisiae cln2 rad14 strain, hits give high values. In short, it runs like this:
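Test compounds were added to cln2 rad14 yeast cultures; inhibition of growth was then determined by comparison with vehicle treatment.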

Assay [5] in a line: NCI Yeast Anticancer Drug Screen. Data for the bub3 strain (AID 167). Particulars: S. cerevisiae bub3 mutant strain, hits give high values. In short, it runs like this: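 Yeast carrying a defined mutation is treated with each compound, and growth is compared with that of vehicle-exposed cells to give inhibition.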
Assay [6] in a line: NCI Yeast Anticancer Drug Screen. Data for the mlh1 rad18 strain (AID 175). The settings on record: S. cerevisiae mlh1 rad18 strain growth inhibition, hits give high values. The gist of the method: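 Inhibition values reflect reduced growth of mutant yeast versus vehicle-treated controls following compound exposure; the mutations affect DNA damage repair.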
The mark [7] stands for this setting: at 5.0 µM (retest, dose inferred, filed as 0.5).
[8] abbreviates: at 50.0 µM (retest, dose inferred, filed as 5.0).

Molecules are shown by their SMILES. Compounds without any hit were thinned out: in the full panel of roughly 79,000, 15% have a hit. Unmarked numbers belong to inactive results. Activity calls are given as the source filed them. Cut-off read from the data, not from the text of the source: active = growth inhibition above about 70%; inactive = the rest.

For the compound `C#CC(CC)(CC)N=Cc1cc(Cl)cc(Cl)c1O`, the growth inhibition in assay [1] (setting [7]) is 65%; in assay [1] (setting [8]), 94% (active); in assay [1] (at 50.0 µM) it was 89.2% (active); in assay [2] (setting [7]), 42%; in assay [2] (setting [8]) it was 97% (active); in assay [2] (at 50.0 µM), 91.8% (active). The growth inhibition in assay [3] (setting [7]) was 58%; in assay [3] (setting [8]), 99% (active); in assay [3] (at 50.0 µM), 92% (active); in assay [4] (setting [7]), 41%; in assay [4] (setting [8]), 72% (active); in assay [4] (at 50.0 µM) it was 88.7% (active). The growth inhibition was 51% in assay [5] (setting [7]); 66% in assay [5] (setting [8]); 90.7% (active) in assay [5] (at 50.0 µM); 69% in assay [6] (setting [7]); 98% (active) in assay [6] (setting [8]); 90.5% (active) in assay [6] (at 50.0 µM).

In the case of `Oc1cc2c(cc1C(Nc1ncccn1)c1ccc(F)cc1)OCO2` (stereo not given), the growth inhibition in assay [1] (setting [7]) is -1%; in assay [1] (setting [8]), 46%; in assay [1] (at 50.0 µM) it was 17.9%; in assay [2] (setting [7]) it was -1%; in assay [2] (setting [8]), 40%; in assay [2] (at 50.0 µM), 15.7%. For the same compound, the growth inhibition in assay [3] (setting [7]) is 0%; in assay [3] (setting [8]) it was 77% (active); in assay [3] (at 50.0 µM), 79.7% (active); in assay [4] (setting [7]), 4%; in assay [4] (setting [8]), 24%; in assay [4] (at 50.0 µM) it was -12%. In addition, the growth inhibition in assay [5] (setting [7]) was -1%; in assay [5] (setting [8]), 64%; in assay [5] (at 50.0 µM), 44.1%; in assay [6] (setting [7]) it was 0%; in assay [6] (setting [8]), 74% (active); in assay [6] (at 50.0 µM), 43.5%.

`O=C(COc1ccc(Cl)cc1)OCCO`: the growth inhibition in assay [1] (setting [7]) was 0%; in assay [1] (setting [8]) it was 0%; in assay [1] (at 50.0 µM), 4.9%; in assay [2] (setting [7]), -4%; in assay [2] (setting [8]), 0%; in assay [2] (at 50.0 µM), -5.75%. The growth inhibition in assay [3] (setting [7]) is -3%; in assay [3] (setting [8]), -1%; in assay [3] (at 50.0 µM), 0.4%; in assay [4] (setting [7]) it was 3%; in assay [4] (setting [8]), 5%; in assay [4] (at 50.0 µM) it was 40.4%. In addition, the growth inhibition in assay [5] (setting [7]) was 2%; in assay [5] (setting [8]) it was 4%; in assay [5] (at 50.0 µM) it was -5.6%; in assay [6] (setting [7]), 3%; in assay [6] (setting [8]), 5%; in assay [6] (at 50.0 µM), -25.6%.

For the compound `C=CC(=O)c1ccc2c(c1)OCCOCCOCCOCCOCCO2`, the growth inhibition in assay [1] (setting [7]) is -18%; in assay [1] (setting [8]), 64%; in assay [1] (at 50.0 µM), 77.8% (active); in assay [2] (setting [7]) it was 4%; in assay [2] (setting [8]), 50%; in assay [2] (at 50.0 µM) it was 54.5%. Also, the growth inhibition in assay [3] (setting [7]) is -13%; in assay [3] (setting [8]), 40%; in assay [3] (at 50.0 µM), 62.8%; in assay [4] (setting [7]), 20%; in assay [4] (setting [8]), 42%; in assay [4] (at 50.0 µM), 4.4%. Moreover, the growth inhibition was -4% in assay [5] (setting [7]); 78% (active) in assay [5] (setting [8]); 78% (active) in assay [5] (at 50.0 µM); 0% in assay [6] (setting [7]); 86% (active) in assay [6] (setting [8]); 59.4% in assay [6] (at 50.0 µM).

With `CCCCCCCCCCCCCCCC(=O)NCC[N+](CC)(CC)Cc1ccc(C[N+](CC)(CC)CCNC(=O)CCCCCCCCCCCCCCC)cc1`, the growth inhibition in assay [1] (setting [7]) was 99% (active); in assay [1] (setting [8]), 99% (active); in assay [1] (at 50.0 µM), 99.3% (active); in assay [2] (setting [7]), 99% (active); in assay [2] (setting [8]), 100% (active); in assay [2] (at 50.0 µM), 99.6% (active). Also, the growth inhibition in assay [3] (setting [7]) is 99% (active); in assay [3] (setting [8]), 100% (active); in assay [3] (at 50.0 µM), 99.5% (active); in assay [4] (setting [7]), 99% (active); in assay [4] (setting [8]) it was 99% (active); in assay [4] (at 50.0 µM), 99.3% (active). In addition, the growth inhibition in assay [5] (setting [7]) was 98% (active); in assay [5] (setting [8]), 99% (active); in assay [5] (at 50.0 µM), 99.5% (active); in assay [6] (setting [7]), 97% (active); in assay [6] (setting [8]) it was 99% (active); in assay [6] (at 50.0 µM), 99.3% (active).

In the case of `CN(C)c1ccc(C(c2ccc(N(C)C)cc2)c2cccc([N+](=O)[O-])c2)cc1`, the growth inhibition in assay [1] (setting [7]) is -2%; in assay [1] (setting [8]), -3%; in assay [1] (at 50.0 µM) it was -11.2%; in assay [2] (setting [7]), -3%; in assay [2] (setting [8]) it was -13%; in assay [2] (at 50.0 µM), 0.2%. Besides, the growth inhibition in assay [3] (setting [7]) is -2%; in assay [3] (setting [8]), -1%; in assay [3] (at 50.0 µM), -2.45%; in assay [4] (setting [7]), -8%; in assay [4] (setting [8]), -33%; in assay [4] (at 50.0 µM), 14.9%. Further, the growth inhibition in assay [5] (setting [7]) is 43%; in assay [5] (setting [8]), 26%; in assay [5] (at 50.0 µM), 50.1%; in assay [6] (setting [7]) it was -2%; in assay [6] (setting [8]), -12%; in assay [6] (at 50.0 µM) it was 7.9%.

For the compound `CS(=O)(=O)OCCN(CCOS(C)(=O)=O)c1ccc(C=Nc2ccc3ccccc3c2)cc1`, the growth inhibition in assay [1] (setting [7]) was 12%; in assay [1] (setting [8]) it was 80% (active); in assay [1] (at 50.0 µM), 86.7% (active); in assay [2] (setting [7]), 47%; in assay [2] (setting [8]), 55%; in assay [2] (at 50.0 µM), 73.2% (active). Also, the growth inhibition was 6% in assay [3] (setting [7]); 45% in assay [3] (setting [8]); 71.1% (active) in assay [3] (at 50.0 µM); -2% in assay [4] (setting [7]); 64% in assay [4] (setting [8]); 37.7% in assay [4] (at 50.0 µM). Also, the growth inhibition in assay [5] (setting [7]) was -3%; in assay [5] (setting [8]), 6%; in assay [5] (at 50.0 µM), 10.3%; in assay [6] (setting [7]) it was 28%; in assay [6] (setting [8]) it was 90% (active); in assay [6] (at 50.0 µM), 95.3% (active).

For the compound `Cc1cc2ccc(N)nc2[nH]c1=O`, the growth inhibition in assay [1] (setting [7]) is -7%; in assay [1] (setting [8]), -4%; in assay [1] (at 50.0 µM), 25.6%; in assay [2] (setting [7]) it was -2%; in assay [2] (setting [8]) it was -3%; in assay [2] (at 50.0 µM) it was 27.2%. For the same compound, the growth inhibition in assay [3] (setting [7]) was -4%; in assay [3] (setting [8]), 0%; in assay [3] (at 50.0 µM), 10.3%; in assay [4] (setting [7]), -3%; in assay [4] (setting [8]), -1%; in assay [4] (at 50.0 µM), 85.4% (active). Besides, the growth inhibition in assay [5] (setting [7]) was 1%; in assay [5] (setting [8]), 5%; in assay [5] (at 50.0 µM) it was 12.7%; in assay [6] (setting [7]), -2%; in assay [6] (setting [8]) it was 1%; in assay [6] (at 50.0 µM), 24.8%.

Turning to `CC(O)c1cccnc1` (stereo not given), the growth inhibition was 11% in assay [1] (setting [7]); -8% in assay [1] (setting [8]); 65.5% in assay [1] (at 50.0 µM); 10% in assay [2] (setting [7]); 1% in assay [2] (setting [8]); 49.6% in assay [2] (at 50.0 µM). Further, the growth inhibition was 4% in assay [3] (setting [7]); -1% in assay [3] (setting [8]); 20% in assay [3] (at 50.0 µM); 20% in assay [4] (setting [7]); 41% in assay [4] (setting [8]); 58.1% in assay [4] (at 50.0 µM). The growth inhibition in assay [5] (setting [7]) is -6%; in assay [5] (setting [8]), 47%; in assay [5] (at 50.0 µM), 28.6%; in assay [6] (setting [7]), -9%; in assay [6] (setting [8]), 51%; in assay [6] (at 50.0 µM) it was 66%.

In the case of `CC(=O)N(C1=C(Cl)C(=O)c2ccccc2C1=O)c1ccc(C)cc1`, the growth inhibition in assay [1] (setting [7]) was 99% (active); in assay [1] (setting [8]), 99% (active); in assay [1] (at 50.0 µM) it was 99.5% (active); in assay [2] (setting [7]) it was 100% (active); in assay [2] (setting [8]) it was 100% (active); in assay [2] (at 50.0 µM), 99.5% (active). Also, the growth inhibition was 100% (active) in assay [3] (setting [7]); 100% (active) in assay [3] (setting [8]); 99.6% (active) in assay [3] (at 50.0 µM); 100% (active) in assay [4] (setting [7]); 98% (active) in assay [4] (setting [8]); 94% (active) in assay [4] (at 50.0 µM). For the same compound, the growth inhibition is 99% (active) in assay [5] (setting [7]); 99% (active) in assay [5] (setting [8]); 96.5% (active) in assay [5] (at 50.0 µM); 100% (active) in assay [6] (setting [7]); 100% (active) in assay [6] (setting [8]); 99.5% (active) in assay [6] (at 50.0 µM).

For the origin of these results see PubChem BioAssay (NCI).
